SMILES strings stand for the structures. Several values for one entry are separate records, joined by “and”; a condition that tells them apart may be missing. Equal entries are not always repeated. Some compounds were tested as several samples or in several runs, with calls that do not always agree. Activity calls are given as the source filed them. Entries that show only a call come without a potency. Calls follow the shape of the full dose curve.
Potency is read from the fitted curve at half-maximal effect.

For this test, the target named is Estrogen receptor (Homo sapiens) (UniProt P03372). The test can be described thus: qHTS assay to identify small molecule agonists of the estrogen receptor alpha (ER-alpha) signaling pathway in the presence of an antagonist (AID 1259383). Also: nearly all actives have a fitted effect of over 15% in size. Conditions: VM7Luc4E2 cells, ERE-luciferase, +ICI-182,780, 22 h; series mostly up to 92.4 µM. The text has this: National Center for Advancing Translational Sciences [NCATS] NIH Chemical Genomics Center [NCGC] U.S. Environmental Protection Agency [EPA] National Institutes of Environmental Health Sciences [NIEHS] National Toxicology Program [NTP] Assay overview: Estrogen receptor (ER), a member of nuclear hormone receptor plays an important role in development, metabolic homeostasis and reproduction. Two subtypes of ER, ER-alpha and ER-beta, have similar expression patterns with some uniqueness in both types. Endocrine disrupting chemicals (EDCs) and their interactions with steroid hormone receptors like ER causes disruption of normal endocrine function. Therefore, it is important to understand the effect of environmental chemicals in ER signaling pathway. For identifying ER agonists, VM7Luc4E2 cell line has been used in the current assay. VM7Luc4E2 cell line (provided by Denison MS, University of California) endogenously expresses full-length ER-alpha and is stably transfected with a plasmid containing four estrogen responsive elements (ERE) upstream of a luciferase reporter gene. This current screening for measuring luciferase reporter gene activity using VM7Luc4E2 cells against Tox21 10K library collection is a confirmation study on agonist mode screening in presence of ER-antagonist (ICI-182,780) at 10.0nM final concentration.
Sequence of Estrogen receptor (Homo sapiens) (P03372 whole entry, looked up): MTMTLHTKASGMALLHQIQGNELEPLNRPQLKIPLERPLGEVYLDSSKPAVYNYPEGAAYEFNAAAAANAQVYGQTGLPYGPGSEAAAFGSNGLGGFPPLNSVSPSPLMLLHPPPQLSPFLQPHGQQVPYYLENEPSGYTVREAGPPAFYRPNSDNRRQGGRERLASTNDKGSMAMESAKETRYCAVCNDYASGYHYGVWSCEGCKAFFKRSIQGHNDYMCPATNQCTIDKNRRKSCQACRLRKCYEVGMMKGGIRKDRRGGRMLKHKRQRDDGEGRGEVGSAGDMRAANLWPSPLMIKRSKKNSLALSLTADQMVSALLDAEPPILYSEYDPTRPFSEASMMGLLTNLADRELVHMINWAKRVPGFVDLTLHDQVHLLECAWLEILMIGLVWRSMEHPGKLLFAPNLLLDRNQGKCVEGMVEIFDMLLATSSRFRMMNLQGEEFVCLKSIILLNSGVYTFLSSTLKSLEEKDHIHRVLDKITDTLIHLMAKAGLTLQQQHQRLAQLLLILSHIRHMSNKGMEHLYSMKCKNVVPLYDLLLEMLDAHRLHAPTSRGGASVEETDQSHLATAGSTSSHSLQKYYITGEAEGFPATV
Assay Protocol Summary: VM7Luc4E2 cells were cultured in phenol red free assay medium containing 10% charcoal stripped FBS for 5 days prior to the assay. The cells were dispensed at 4,000 cells in 4uL of assay medium per well into white wall/solid-bottom 1536-well plates (Corning Life Sciences, Corning, NY) using a Multidrop Combi (Thermo Fisher Scientific Inc., Waltham, MA) dispenser. After the assay plates were incubated at 37C and 5% CO2 for 24hr, 1uL of 10.0nM (final concentration) ICI-182,780 or assay buffer was added using two separate tips of Flying Reagent Dispenser (FRD, Aurora Discovery, San Diego, CA). Then 23nL of compounds dissolved in DMSO at 15 concentrations and positive controls or DMSO only was transferred to the assay plates by a Pintool station (Wako, San Diego, CA). The assay plates were incubated at 37C and 5% CO2 for 22hr. For luciferase read, 4uL/well ONE-Glo reagent (Promega Corporation, Madison, WI) was added to each well using FRD and after 30min incubation at room temperature, luminescence signal was measured on ViewLux plate reader (PerkinElmer, Shelton, CT).
Consider `Cc1ccc(C)c(C)c1`, for which the Potency entry is “inactive”. In the case of `OCC1CCCO1` (stereo not given) it was “inactive”; in that of `O=C(c1ccc(O)cc1)c1ccc(O)cc1O`, 15.5 µM (active) and 13.7 µM (active). In the case of `S=c1nc[nH]c2nc[nH]c12`, the Potency entry was “inactive”.

As for `CCC(=O)O`, the Potency result was “inactive”. As for `CC1(C)O[C@@H]2C[C@H]3[C@@H]4C[C@H](F)C5=CC(=O)CC[C@]5(C)[C@H]4[C@@H](O)C[C@]3(C)[C@]2(C(=O)CO)O1`, the entry is “inactive”; as for `CC1Cc2ccccc2N1NC(=O)c1ccc(Cl)c(S(N)(=O)=O)c1` (stereo not given), “inactive”; as for `c1ccc2ccccc2c1`, “inactive”. In the case of `C=C(C)C(=O)OCCCCCC` it was “inactive”. As for `CCCCOCCO`, the entry is “inactive”; as for `C=CC(=O)OCCCCCCCC(C)C`, “inactive”; as for `CCCCCCCCC`, “inactive”. As to `Oc1c(Cl)cc(Cl)c(Cl)c1Cl`, the Potency entry was “inactive”. In the case of `CC(C)(C)C1CCC(O)CC1` (stereo not given) it was “inactive”. In the case of `O=[N+]([O-])C(CO)(CO)CO` it was “inactive”; in that of `OC[C@@H](O)[C@@H](O)[C@H](O)[C@@H](O)CO`, “inactive”.

In the case of `C=C1C2CCC(C2)C1(C)C` (stereo not given), the Potency result was “inactive”. On to `NS(=O)(=O)c1cc2c(cc1Cl)NC=NS2(=O)=O`, for which the Potency entry was “inactive”. For `CCCCCCCCCCCCOCC1CO1` (stereo not given), the Potency entry was “inactive”. In the case of `CC(C)(CO)COC(=O)C(C)(C)CO` it was “inactive”; in that of `CCCCC/C=C\C/C=C\CCCCCCCC(=O)OC`, “inactive”; in that of `Oc1ccc(OCc2ccccc2)cc1`, 15 µM (active) and inactive. For `COC(=O)c1ccc(C(=O)OC)cc1`, the Potency result is “inactive”. As for `O=S(=O)(Oc1ccc(Cl)cc1Cl)c1ccccc1`, the entry is “inactive”; as for `CC#C[C@]1(O)CC[C@H]2[C@@H]3CCC4=CC(=O)CCC4=C3[C@@H](c3ccc(N(C)C)cc3)C[C@@]21C`, “inactive”; as for `Nc1c(S(=O)(=O)O)cc(Br)c2c1C(=O)c1ccccc1C2=O`, “inactive”. `O=S(=O)(O)c1cc(S(=O)(=O)O)c2c(N=Nc3ccccc3)c(O)ccc2c1`: the Potency result was “inactive”. In the case of `OCCOCCOCCOCCO` it was “inactive”. In the case of `Oc1ccc2ccccc2c1N=Nc1ccccc1` it was “inactive”. As for `COC(=O)c1ccccc1O`, the entry is “inactive”; as for `CC(C)Cc1ccccc1`, “inactive”; as for `O=Nc1ccc(O)cc1`, “inactive”. Consider `CS(=O)(=O)c1ccc([C@@H](O)[C@@H](CO)NC(=O)C(Cl)Cl)cc1`, for which the Potency entry is “inactive”.

Regarding `O=C(Cl)c1c(Cl)c(Cl)c(C(=O)Cl)c(Cl)c1Cl`, the Potency result was “inactive”.

As to `CC(C)(C)C(=O)C1C(=O)c2ccccc2C1=O`, the Potency result is “inactive”. As for `CC1(C)CC(N=C=O)CC(C)(CN=C=O)C1` (stereo not given), the entry is “inactive”; as for `NCc1cccc(CN)c1`, “inactive”.

In the case of `CCC(C)C=O` (stereo not given), the Potency was 1.09 µM (active) and inactive. As for `O=C1CCCCC1`, the entry is “inactive”; as for `CN(CCOc1ccc(CC2SC(=O)NC2=O)cc1)c1ccccn1` (stereo not given), “inactive”.

The values above are taken from PubChem BioAssay (Tox21).
